SARS PLP yeast = SARS-CoV PLP inhibition in yeast. S. cerevisiae expressing SARS-CoV PLpro, growth rescue. Potency, µM (top dose mostly 32.9 µM), for the others: at the highest dose activity, positive = growth rescue, hits mostly activators. 330,000 compounds, 0.19% hits. AID 485353; calls by dose curve; further: 0% is about no effect; nearly all actives have a fitted effect of over 55% in size
Pf growth 96h = inhibits malaria parasite growth, 96 h; Potency, µM (top dose mostly 28.7 µM), inactives show at the top dose activity change, negative = inhibition, usual class: inhibitors; P. falciparum luciferase reporter growth, 96 h; 320,000 compounds, 6.9% hits; further: on the % scale 0 is the no-effect control and ±100 the full control effect
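Delayed-death screen, second-generation endpoint: infected erythrocytes, 2% hematocrit, 0.05% parasitemia final; 96 hours at 37 C, 5% CO2; luciferase detection reagent; luminescence decrease equals reduced growth.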
Sm TGR block = inhibitors of Schistosoma mansoni thioredoxin glutathione reductase | Q962Y6 | purified TGR, DTNB reduction, TNB absorbance 405 nm | Potency, µM (doses to about 114 µM), without a hit: at the highest dose activity change, negative = inhibition, most hits filed as inhibitors | 360,000 compounds, 3% hits; further: on the % scale 0 is the no-effect control and ±100 the full control effect; nearly all actives have a fitted effect of over 60% in size
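First, TGR (20 nM dispensed) and NADPH were mixed with compound. Second, a 15 min room-temperature incubation followed. Third, further NADPH and then DTNB were added to start the reaction. Finally, TNB absorbance was monitored kinetically.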
Pf growth 48h = inhibits P. falciparum growth in the first generation, 48 h; P. falciparum luciferase growth in erythrocytes, 48 h; Potency, µM (doses to about 28.7 µM), for inactives: at the highest dose activity change, negative = inhibition, hits mostly inhibitors; 310,000 compounds, 5.9% hits; AID 504832; further: on the % scale 0 is the no-effect control and ±100 the full control effect
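A one-generation exposure of luciferase-tagged malaria parasites in RPMI 1640/Albumax erythrocyte culture, 37 C and 5% CO2. Inhibition is inferred from decreased luminescence after adding detection reagent.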
AmpC inh no detg = inhibitors of E. coli AmpC beta-lactamase without detergent; AmpC nitrocefin hydrolysis, absorbance 480 nm, 0.0001% Triton; Potency, µM (series often up to 57.1 µM), inactives show at the top dose activity change, negative = inhibition, usual class: inhibitors; 330,000 compounds, 0.52% hits;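 further: plate controls were no compound for no effect and no enzyme for full effect; nearly all actives have a fitted effect of over 20% in size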
Target sequence (P00811 whole entry, looked up): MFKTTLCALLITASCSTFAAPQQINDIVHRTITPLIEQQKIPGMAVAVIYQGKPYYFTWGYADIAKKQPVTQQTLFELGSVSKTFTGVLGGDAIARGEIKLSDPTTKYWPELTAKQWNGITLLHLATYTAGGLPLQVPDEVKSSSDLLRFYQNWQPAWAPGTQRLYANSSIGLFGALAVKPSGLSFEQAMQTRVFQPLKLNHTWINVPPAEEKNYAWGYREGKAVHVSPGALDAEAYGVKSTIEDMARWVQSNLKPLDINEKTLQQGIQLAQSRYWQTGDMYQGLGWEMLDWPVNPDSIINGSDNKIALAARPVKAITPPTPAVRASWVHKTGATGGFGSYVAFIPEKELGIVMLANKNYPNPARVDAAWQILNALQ
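20 mM phosphate pH 7.0 + 0.01% (detergent screen) or 0.0001% Triton X-100; 5.3 nM AmpC reagent; cpd preinc 15 min RT; nitrocefin (800 uM stock) to start; A480 q20 s × 4 min; Activity was normalised to no-enzyme and no-compound control wells.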
AmpC detergent = blocks E. coli AmpC beta-lactamase in detergent assay; AmpC hydrolysis of nitrocefin, absorbance 480 nm, 0.01% Triton; 370,000 compounds, 0.041% hits; P00811; Potency, µM (top dose mostly 114 µM), for inactives: at the top dose activity change, negative = inhibition, actives largely listed as inhibitors;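 further: 0% = no-compound wells and -100% = no-enzyme wells; nearly all actives have a fitted effect of over 25% in size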
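20 mM phosphate pH 7.0 + 0.01% (detergent screen) or 0.0001% Triton X-100; 5.3 nM AmpC reagent; cpd preinc 15 min RT; nitrocefin (800 uM stock) to start; A480 q20 s × 4 min; Activity was normalised to no-enzyme and no-compound control wells.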
Starred values were filed as active, the others as inactive. A selection: hits, their analogues and other compounds. The true share with any hit is near 12%. Unless noted, the call rests on the fitted dose curve; in most records, active means well fitted curve in the direction sought with a large enough effect; inconclusive means small, poorly fitted or top-dose-only effect, or another doubt; inactive means no such curve, though single readings can be large; an effect the other way counts as inactive or inconclusive. Potency means the concentration at half of the fitted maximal effect.

What do the screens show for `COc1ccccc1CC(=O)NNC(=O)c1cccs1`?
SARS PLP yeast: 1%; Pf growth 96h: 0.26µM*; Sm TGR block: 14%; Pf growth 48h: 17%; AmpC inh no detg: -9%; AmpC detergent: 4%

What do the screens show for `C=CCNC(=O)c1ccccc1Cl`?
SARS PLP yeast: 2%; Pf growth 96h: 17%; Sm TGR block: 7%; Pf growth 48h: 28%; AmpC inh no detg: -9%; AmpC detergent: 0%

How did Cc1ccc(-c2nnc(Nc3ccc(OCC(N)=O)cc3)c3ccccc23)cc1S(N)(=O)=O do in these assays?
SARS PLP yeast: -1%; Pf growth 96h: 58%; Sm TGR block: 0%; Pf growth 48h: 13µM*; AmpC inh no detg: -6%; AmpC detergent: 1%

Results for Cc1cc(NC(=O)C(C)Oc2ccc(Cl)cc2Cl)no1 (stereo not drawn) ?
SARS PLP yeast: -38%; Pf growth 96h: 1.7µM*; Sm TGR block: 1%; Pf growth 48h: 8%; AmpC inh no detg: -13%; AmpC detergent: -14%

How did CCc1ccc(NC(=O)CSc2nc3ccccc3c(=O)n2CCCC(=O)NCCCN2CCOCC2)cc1 do in these assays?
SARS PLP yeast: 0%; Pf growth 96h: inconclusive; Sm TGR block: -4%; Pf growth 48h: 7.4µM*; AmpC inh no detg: 228%; AmpC detergent: 0%

How did COc1ccc(C2C=C(c3ccc(Cl)c(Cl)c3)Nc3ncnn32)cc1 (stereo not drawn) do in these assays?
Sm TGR block: 19%; AmpC detergent: -6%

What do the screens show for `CCC(C)c1ccc(NC(=O)c2[nH]c(C)c(C(C)=O)c2C)cc1` (stereo not drawn)?
SARS PLP yeast: -5%; Pf growth 96h: 3.3µM*; Sm TGR block: -14%; Pf growth 48h: 4.7µM*; AmpC inh no detg: 0%; AmpC detergent: -14%

What do the screens show for `COc1cccc(CC(=O)Nn2c(C)nc3ccccc3c2=O)c1`?
SARS PLP yeast: 3%; Pf growth 96h: -20%; Sm TGR block: 11%; Pf growth 48h: 3%; AmpC inh no detg: -9%; AmpC detergent: -17%

Results for Cc1cc(-n2c(SCC(=O)Nc3ccc(Br)cc3)nc3n[nH]c(C)c3c2=N)ccc1Cl ?
SARS PLP yeast: 2%; Pf growth 96h: 44%; Sm TGR block: -4%; Pf growth 48h: inconclusive; AmpC inh no detg: inconclusive; AmpC detergent: 7%

What do the screens show for `COc1ccc(NC(=O)Oc2ccccc2)cc1Cl`?
SARS PLP yeast: -2%; Pf growth 96h: 15µM*; Sm TGR block: -16%; Pf growth 48h: 13%; AmpC inh no detg: -8%; AmpC detergent: -4%

What do the screens show for `COc1ccc(S(=O)(=O)Nc2cc3c4c(c2)CCN4C(=O)CC3)cc1C`?
SARS PLP yeast: 1%; Pf growth 96h: inconclusive; Sm TGR block: -1%; Pf growth 48h: inconclusive; AmpC inh no detg: -29%; AmpC detergent: inconclusive

How did CCOC(=O)C1CCCN(C(=O)c2ccc(CNS(=O)(=O)c3ccc(C)cc3)cc2)C1 (stereo not drawn) do in these assays?
SARS PLP yeast: -2%; Pf growth 96h: -8%; Sm TGR block: 0%; Pf growth 48h: inconclusive; AmpC inh no detg: 44%; AmpC detergent: 6%

How did COc1cccc(-c2nn(-c3ccccc3)cc2CO)c1 do in these assays?
Sm TGR block: 7%; Pf growth 48h: 99%; AmpC detergent: -10%

How did O=C(CCNS(=O)(=O)c1ccccc1F)OCc1ccccc1Cl do in these assays?
SARS PLP yeast: -6%; AmpC inh no detg: -32%

Results for O=C(CCCCCn1c(=S)[nH]c2ccc(N3CCOCC3)cc2c1=O)NCc1ccc(Cl)cc1 ?
SARS PLP yeast: 0%; Pf growth 96h: 67%; Sm TGR block: -12%; Pf growth 48h: 8.3µM*; AmpC inh no detg: -29%; AmpC detergent: inconclusive

Results for COc1ccc(-c2oc(/N=C/N3CCOCC3)c(C#N)c2-c2ccc(OC)cc2)cc1 ?
SARS PLP yeast: -4%; Sm TGR block: 0%; Pf growth 48h: 6.6µM*; AmpC inh no detg: 49%; AmpC detergent: inconclusive

What do the screens show for `Cc1ccc([N+](=O)[O-])cc1S(=O)(=O)Nc1ccc(-c2ccc(N3CCOCC3)nn2)cc1`?
SARS PLP yeast: 3%; Pf growth 96h: inconclusive; Sm TGR block: 0%; Pf growth 48h: inconclusive; AmpC inh no detg: -38%; AmpC detergent: inconclusive

What do the screens show for `COc1ccc(/C=C/c2cc(-c3ccc(C)cc3)o[n+]2C)cc1`?
SARS PLP yeast: -11%; Pf growth 96h: 0.15µM*; Sm TGR block: -8%; Pf growth 48h: inconclusive; AmpC inh no detg: -20%; AmpC detergent: -9%

Results for O=C1CN(c2nc3ccccc3n3cnnc23)CC(=O)N1CCc1ccccc1 ?
SARS PLP yeast: 4%; Pf growth 96h: inconclusive; Sm TGR block: 32µM*; Pf growth 48h: 3%; AmpC inh no detg: -32%; AmpC detergent: inconclusive

What do the screens show for `CC1CCCC(C)N1C(=O)COC(=O)Cc1ccc(Cl)cc1` (stereo not drawn)?
SARS PLP yeast: 1%; Pf growth 96h: -10%; Sm TGR block: inconclusive; Pf growth 48h: inconclusive; AmpC inh no detg: 13%; AmpC detergent: -8%

Results for O=C(O)CCC(=O)N1N=C(c2c(-c3ccccc3)c3cc(Cl)ccc3[nH]c2=O)CC1c1ccco1 (stereo not drawn) ?
SARS PLP yeast: 8%; Pf growth 96h: inconclusive; Sm TGR block: -23%; Pf growth 48h: inconclusive; AmpC inh no detg: -23%; AmpC detergent: -10%

What do the screens show for `CCS(=O)(=O)c1nc(S(=O)(=O)c2ccc(C)cc2)c(NCc2ccccc2Cl)s1`?
Sm TGR block: 4%; AmpC detergent: 24%

What do the screens show for `CCS(=O)(=O)NCCNc1ccc([N+](=O)[O-])cc1`?
SARS PLP yeast: 0%; Pf growth 96h: 12µM*; Sm TGR block: 1%; Pf growth 48h: -2%; AmpC inh no detg: -9%; AmpC detergent: -1%

How did Cc1ccc(C(=O)c2cn(Cc3ccc(Cl)cc3)c3nc(C)ccc3c2=O)cc1 do in these assays?
SARS PLP yeast: 1%; Pf growth 96h: 12µM*; Sm TGR block: -18%; Pf growth 48h: inconclusive; AmpC inh no detg: -17%; AmpC detergent: inconclusive

Results for O=C(NC1CCCCC1)N(Cc1cc2cc3c(cc2[nH]c1=O)OCCO3)C1CCCCC1 ?
SARS PLP yeast: 7%; Pf growth 96h: 5.9µM*; Sm TGR block: 2%; AmpC inh no detg: -13%; AmpC detergent: inconclusive

Compound activity deposited in PubChem BioAssay by National Center for Advancing Translational Sciences (NCATS).
